Assay results from PubChem BioAssay (NCI).
Compounds without any hit were thinned out: in the full panel of roughly 83,000, 20% have a hit.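 Treatment: one concentration, 48 hours, 96-well format. Scoring: percent growth, with anything below 10 considered active.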 Active and inactive are the calls of the source.

Legend:
Experiment in all cases: NCI-60 one-dose screen, 48 h (100 = growth as untreated, 0 = no growth, -100 = all killed)
[1] = test system: SR leukemia; settings: 10 µM unless noted
[2] = test system: RPMI-8226 leukemia; settings: 10 µM unless noted
[3] = test system: OVCAR-8 ovarian; settings: 10 µM unless noted
[4] = test system: OVCAR-5 ovarian; settings: 10 µM unless noted
[5] = test system: OVCAR-4 ovarian; settings: 10 µM unless noted
[6] = test system: SK-OV-3 ovarian; settings: 10 µM unless noted
[7] = test system: IGROV1 ovarian; settings: 10 µM unless noted
[8] = test system: OVCAR-3 ovarian; settings: 10 µM unless noted
[9] = test system: HS 578T breast; settings: 10 µM
[10] = test system: NCI/ADR-RES ovarian; settings: 10 µM unless noted
[11] = test system: T-47D breast; settings: 10 µM unless noted
[12] = test system: BT-549 breast; settings: 10 µM unless noted
[13] = test system: MDA-MB-435 melanoma; settings: 10 µM unless noted
[14] = test system: SW-620 colon; settings: 10 µM unless noted
[15] = test system: MCF7 breast; settings: 10 µM unless noted
[16] = test system: HCT-116 colon; settings: 10 µM unless noted
[17] = test system: HCC-2998 colon; settings: 10 µM
[18] = test system: KM12 colon; settings: 10 µM unless noted

Measured: growth

O=C(CNc1nc(-c2ccc(Cl)cc2)cs1)Nc1ccc(-c2nc3ccccc3s2)cc1
inactive: [1] 89.7% | [2] 87.4% | [3] 98% | [4] 90.4% | [5] 70.5% | [6] 95% | [7] 59.1% | [8] 94% | [9] 91.3% | [10] 94.2% | [11] 56.1% | [12] 107% | [13] 104% | [14] 99.9% | [15] 29.9% | [16] 95.5% | [17] 97.5% | [18] 99%

COC(=O)[C@@H](NC(=O)[C@@H](OC)[C@@H]1Cc2cc3cc(OC4CC(OC5CC(O)C(O)C(C)O5)C(O)C(C)O4)c(C)c(O)c3c(O)c2C(=O)[C@H]1OC1CC(OC2CC(OC3CC(C)(O)C(O)C(C)O3)C(O)C(C)O2)C(O)C(C)O1)C(C)C (some centres undefined)
inactive: [3] 12.6% | [5] 13.4% | [6] 20.4% | [7] 32.3% | [8] 15.3% | [10] 69.6% | [11] 10.2% | [13] 18.9% | [14] 16.6% | [17] 11.2%
active: [1] -8.16% | [2] -1.18% | [4] 2.67% | [9] -13.9% | [12] -20.7% | [15] 6.73% | [16] 4.79% | [18] 4.63%

O=C(Cn1c(=O)ccn(CCCCCCCCOc2ccc(Br)cc2)c1=O)Nc1ccc(Oc2ccc(Cl)cc2)cc1
inactive: [1] 28.7% | [2] 34.2% | [3] 63.9% | [4] 108% | [5] 53.4% | [6] 65.3% | [7] 77.2% | [8] 83.7% | [9] 81.8% | [10] 42.7% | [11] 37.8% | [12] 54.1% | [13] 65.6% | [14] 73% | [15] 41.3% | [16] 46.5% | [17] 75.5% | [18] 61.7%

O=C(Cn1cncn1)Nc1ccc(-c2nc3ccccc3s2)cc1
inactive: [1] 83.8% | [2] 83.3% | [3] 94.6% | [4] 115% | [5] 80.6% | [6] 99.9% | [7] 92.4% | [8] 91% | [9] 103% | [10] 102% | [11] 64.9% | [12] 91.5% | [13] 105% | [14] 106% | [15] 36.1% | [16] 95.4% | [17] 93.9% | [18] 98.2%

COc1ccc2c(CCCc3ccc(Cl)cc3Cl)c3[n+](cc2c1OC)CCc1cc2c(cc1-3)OCO2
inactive: [4] 28.9% | [5] 20.5% | [9] 32.9% | [10] 76.4%
active: [1] -38.6% | [2] -24.5% | [3] 0.597% | [6] -8.36% | [7] -8.37% | [8] -48.4% | [11] 3.35% | [12] -28% | [13] -71.2% | [14] 4.21% | [15] 6.01% | [16] -11.6% | [17] -83.7% | [18] -55.3%

Cc1cc2c(-c3nc4ccccn4c3N)c(O)c(O)cc2c(O)c1-c1c(C)cc2c(-c3nc4ccccn4c3N)c(O)c(O)cc2c1O
inactive: [1] 26.9% | [3] 19.9% | [4] 36.7% | [5] 33.7% | [7] 28.9% | [8] 26.5% | [9] 37.6% | [10] 26.4% | [11] 14.6% | [12] 21.2% | [13] 13.4% | [14] 22.7% | [15] 10.7% | [17] 30.7% | [18] 22.1%
active: [2] 9.18% | [6] -10.4% | [16] 9.9%

Cc1ccsc1C(NC(=O)c1ccccc1)c1cc(Cl)c2cccnc2c1O (centres undefined)
inactive: [1] 13.2% | [2] 13.8% | [4] 46.9% | [5] 32% | [6] 16% | [7] 13.1% | [8] 18.8% | [9] 31.5% | [11] 24.1% | [12] 35.4% | [13] 30.5% | [14] 18.8% | [15] 21.8% | [16] 13.7% | [17] 45% | [18] 22%
active: [3] 8.81% | [10] 7.05%

Cc1ccc2oc(=O)cc(-c3cc(-c4cc5ccccc5oc4=O)nc(N)c3C#N)c2c1
inactive: [1] 74.3% | [2] 72.9% | [3] 61.1% | [4] 101% | [6] 78.8% | [7] 81.6% | [8] 77.1% | [9] 70.7% | [10] 80.4% | [11] 59.7% | [12] 57.2% | [13] 65.7% | [14] 83.5% | [15] 78.1% | [16] 51.4% | [17] 93% | [18] 65.7%
active: [5] 8.25%

C=CC[n+]1c(/C=C2\Sc3ccccc3N2C)sc(-c2ccccc2)c1-c1ccccc1
active: [1] 1.88% | [2] 0.0474% | [6] -15% | [11] 5.7% | [13] 5.39% | [15] 6.39%
inactive: [3] 15.1% | [4] 21.9% | [5] 23.8% | [7] 36.7% | [8] 15.1% | [9] 56.9% | [10] 85% | [12] 11.9% | [14] 22.1% | [16] 12% | [17] 29.4% | [18] 14%

Cc1cc(N(CCNc2ccnc3cc(Cl)ccc23)Cc2ccc3c(c2)OCO3)nc(N2CCCC2)n1
active: [1] -46.7% | [2] -27.3% | [3] 7.4% | [5] -44.9% | [7] -14.4% | [8] -30.7% | [9] 6.29% | [11] -36.4% | [12] -7.74% | [13] -69.5% | [14] 8.91% | [15] 7.77% | [16] -68.8% | [17] -24.4%
inactive: [4] 20.6% | [6] 40.9% | [10] 31.1% | [18] 44.9%

COc1cc(NCCCN)c2ncccc2c1
inactive: [1] 68.5% | [2] 38.5% | [3] 82.1% | [4] 93.2% | [5] 84.1% | [6] 89.1% | [7] 95.7% | [8] 93.3% | [9] 92.2% | [10] 85.7% | [11] 91.9% | [12] 74.9% | [13] 83.8% | [14] 79.1% | [15] 90.1% | [16] 60.4% | [17] 83.5% | [18] 68.2%

Cc1cc(O)cc(-c2c(-c3ccnc(-c4cccnc4)c3)cnn2C)c1
inactive: [1] 42.2% | [2] 51.1% | [3] 73.5% | [4] 54.9% | [5] 60.9% | [6] 69.3% | [7] 58.8% | [8] 79.4% | [9] 58.9% | [10] 67.2% | [11] 29.3% | [12] 75.1% | [13] 61.9% | [14] 83.4% | [15] 43.5% | [16] 71.9% | [17] 88.2% | [18] 68.6%

Nc1c(C(=O)c2ccccc2)sc2nc(-c3cccs3)ccc12
active: [8] 9.4% | [10] 3.97% | [13] -5.48%
inactive: [1] 30.5% | [2] 21.4% | [3] 28.9% | [4] 66.9% | [5] 57.3% | [6] 35.4% | [7] 46.5% | [9] 34.3% | [11] 41.8% | [12] 59.6% | [14] 28.4% | [15] 34.2% | [16] 13.3% | [17] 32.3% | [18] 28.3%

CC(C)=CCc1cc2c(cc1O)C1=C(C(=O)C3=C(NCCS3(=O)=O)C1=O)C(C=C(C)C)O2 (centres undefined)
inactive: [2] 43.3% | [3] 13.4% | [4] 154% | [5] 32.9% | [6] 69.3% | [9] 73.5% | [10] 86.6% | [11] 10.1% | [17] 32.4%
active: [1] 6.83% | [7] 1.26% | [8] -0.915% | [13] -62.3% | [14] 6.34% | [15] -43.2% | [16] -21.2%

Brc1ccc([I+]c2ccc(Br)cc2)cc1
inactive: [3] 11.6% | [4] 61% | [5] 22.3% | [6] 43.6% | [7] 26.2% | [8] 61.6% | [9] 69.7% | [10] 98.9% | [11] 16.4% | [13] 19.5% | [14] 17.8% | [17] 25%
active: [1] 3.44% | [2] 7.72% | [15] 7.26% | [16] 8.91% | [18] 3.55%

O=C1/C(=C\c2cccc(OCCCCCOc3ccc(Cl)cc3)c2)N=C2SCCCN12
inactive: [1] 92.1% | [2] 40.9% | [3] 53% | [4] 85.3% | [5] 31.3% | [6] 93.8% | [7] 86.9% | [8] 59.3% | [9] 87% | [10] 45.4% | [11] 26.4% | [12] 57.4% | [13] 46.1% | [14] 86.2% | [15] 68.5% | [16] 52.7% | [17] 71% | [18] 48.2%

CC(C)=CCc1cc2c(cc1O)C1=C(C(=O)C3=C(C1=O)S(=O)(=O)CCN3)C(C=C(C)C)O2 (centres undefined)
inactive: [9] 11.1% | [10] 73.8% | [18] 13.6%
active: [1] 2.02% | [2] 9.78% | [3] -5.83% | [4] -72.4% | [5] -98.2% | [6] -3.23% | [7] -30.6% | [8] 0.0791% | [11] -2.63% | [13] -52.6% | [14] -18.9% | [15] -50.7% | [16] -24.8% | [17] -66%

CSc1nc2ncncc2[nH]1
inactive: [1] 95.2% | [2] 201% | [3] 104% | [4] 93.9% | [5] 102% | [6] 113% | [7] 76.1% | [8] 109% | [9] 74.8% | [10] 106% | [11] 93.8% | [12] 110% | [13] 91.9% | [14] 106% | [15] 94.4% | [17] 108% | [18] 116%
